# Assay results from ChEMBL document CHEMBL3988442, “University of Dundee, Small-Polar-MMV Screening Library” (2021).
# For some of these results: Entries with a potency or affinity are not part of this list.
# Experiments:
# Parameters in all cases: scale not given: direction of the effect not stated beside the values
# [1] = biological target: Protein translocase subunit SecA (Escherichia coli (strain K12)) (UniProt P10408); assay: Assay to Identify E. coli SecA ATPase Inhibitors; type: functional; conditions: 30 µM
# Protein translocase subunit SecA (Escherichia coli (strain K12)), sequence (P10408 whole entry): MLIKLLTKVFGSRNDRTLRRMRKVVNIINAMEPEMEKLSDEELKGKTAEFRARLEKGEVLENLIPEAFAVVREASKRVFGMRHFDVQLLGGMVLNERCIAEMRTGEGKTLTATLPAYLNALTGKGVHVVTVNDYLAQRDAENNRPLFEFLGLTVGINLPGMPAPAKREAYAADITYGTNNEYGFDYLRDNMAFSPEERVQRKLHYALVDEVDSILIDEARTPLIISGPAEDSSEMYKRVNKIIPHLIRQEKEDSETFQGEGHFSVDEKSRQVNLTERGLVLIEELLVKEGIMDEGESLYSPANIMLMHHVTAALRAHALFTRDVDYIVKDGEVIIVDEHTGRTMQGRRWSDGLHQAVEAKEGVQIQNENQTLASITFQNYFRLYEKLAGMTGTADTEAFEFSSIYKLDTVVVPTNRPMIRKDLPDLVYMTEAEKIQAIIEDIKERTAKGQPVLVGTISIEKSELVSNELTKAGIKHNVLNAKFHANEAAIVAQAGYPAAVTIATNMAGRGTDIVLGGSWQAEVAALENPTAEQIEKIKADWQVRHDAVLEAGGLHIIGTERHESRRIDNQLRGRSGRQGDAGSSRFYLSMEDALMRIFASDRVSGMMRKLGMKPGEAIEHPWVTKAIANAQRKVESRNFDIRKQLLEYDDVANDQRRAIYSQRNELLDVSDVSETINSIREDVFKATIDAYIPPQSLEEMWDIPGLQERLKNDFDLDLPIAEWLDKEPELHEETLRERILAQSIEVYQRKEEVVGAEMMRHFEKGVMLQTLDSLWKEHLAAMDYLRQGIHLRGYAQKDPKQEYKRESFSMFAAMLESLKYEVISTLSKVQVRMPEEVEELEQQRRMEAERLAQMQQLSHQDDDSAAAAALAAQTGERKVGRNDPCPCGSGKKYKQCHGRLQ
# [2] = biological target: T1, Ubiquitin-activating enzyme e1, putative (Leishmania donovani (strain BPK282A1)) (UniProt E9BSI1); assay: Leishmania donovani Ubiquitin Activating Enzyme (LdE1); type: functional; conditions: 30 µM
# T1 sequence (whole entry): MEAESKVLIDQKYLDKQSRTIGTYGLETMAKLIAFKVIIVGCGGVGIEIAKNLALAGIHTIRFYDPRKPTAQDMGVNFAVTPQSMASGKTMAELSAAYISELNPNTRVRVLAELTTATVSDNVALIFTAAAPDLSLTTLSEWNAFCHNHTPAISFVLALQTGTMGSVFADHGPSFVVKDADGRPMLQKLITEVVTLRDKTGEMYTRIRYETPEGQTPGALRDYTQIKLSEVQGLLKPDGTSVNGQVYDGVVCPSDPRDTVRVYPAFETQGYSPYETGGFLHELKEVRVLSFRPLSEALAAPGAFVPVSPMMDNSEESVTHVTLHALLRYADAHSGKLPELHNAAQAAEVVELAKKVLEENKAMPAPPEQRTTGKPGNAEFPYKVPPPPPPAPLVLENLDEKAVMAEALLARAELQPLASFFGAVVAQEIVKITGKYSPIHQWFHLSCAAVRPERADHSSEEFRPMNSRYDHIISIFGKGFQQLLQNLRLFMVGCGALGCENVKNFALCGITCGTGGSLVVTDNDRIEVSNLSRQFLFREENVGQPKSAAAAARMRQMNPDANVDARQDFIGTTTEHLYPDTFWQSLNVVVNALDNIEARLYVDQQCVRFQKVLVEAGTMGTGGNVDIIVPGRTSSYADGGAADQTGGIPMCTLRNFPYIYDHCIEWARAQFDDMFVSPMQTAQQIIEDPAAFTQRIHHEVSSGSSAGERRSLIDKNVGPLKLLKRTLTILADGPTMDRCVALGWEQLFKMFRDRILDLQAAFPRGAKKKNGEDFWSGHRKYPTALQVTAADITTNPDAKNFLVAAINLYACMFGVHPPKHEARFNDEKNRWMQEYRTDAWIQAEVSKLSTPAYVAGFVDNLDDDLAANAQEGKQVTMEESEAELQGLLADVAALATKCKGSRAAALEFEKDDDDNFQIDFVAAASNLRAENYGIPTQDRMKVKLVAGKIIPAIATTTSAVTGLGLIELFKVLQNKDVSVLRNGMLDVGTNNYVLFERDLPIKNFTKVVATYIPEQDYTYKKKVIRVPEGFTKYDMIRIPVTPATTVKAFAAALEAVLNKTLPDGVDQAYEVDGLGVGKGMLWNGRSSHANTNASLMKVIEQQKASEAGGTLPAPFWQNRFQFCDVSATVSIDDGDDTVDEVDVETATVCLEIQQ
# [3] = biological target: AMP-activated protein kinase, AMPK (Homo sapiens) (UniProt P54646+O43741+P54619+Q9UGJ0+Q9Y478+Q13131+Q9UGI9); assay: AMP-dependent Kinase enzyme assay. An in vitro enzyme assay that detects ADP turnover that is directly proportional to AMPK activity. This uses naive AMPK that is activated during the assay with MK-8722; type: functional; conditions: 30 µM
# [4] = biological target: Sialic acid-binding Ig-like lectin 9 (Homo sapiens) (UniProt Q9Y336); assay: Hs-Siglec9 ALPHAscreen SOP 20170721; conditions: 10 µM
# Sialic acid-binding Ig-like lectin 9 (Homo sapiens), sequence (Q9Y336 whole entry): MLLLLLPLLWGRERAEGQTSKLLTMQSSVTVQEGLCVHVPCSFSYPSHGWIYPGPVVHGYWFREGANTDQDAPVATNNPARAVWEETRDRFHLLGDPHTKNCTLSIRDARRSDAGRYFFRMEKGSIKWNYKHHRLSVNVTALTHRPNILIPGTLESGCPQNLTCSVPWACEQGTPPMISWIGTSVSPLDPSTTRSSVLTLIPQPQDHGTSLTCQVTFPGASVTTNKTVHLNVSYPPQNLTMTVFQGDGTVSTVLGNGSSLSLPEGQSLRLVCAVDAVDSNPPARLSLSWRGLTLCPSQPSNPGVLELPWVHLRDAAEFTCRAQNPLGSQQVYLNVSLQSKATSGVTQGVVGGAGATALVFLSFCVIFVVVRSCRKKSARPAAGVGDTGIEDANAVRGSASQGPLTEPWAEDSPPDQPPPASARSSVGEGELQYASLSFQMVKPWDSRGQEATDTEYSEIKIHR
# Trypanosoma cruzi = assay: Trypanosoma cruzi phosphomannomutase and mannose-1-phosphate guanylyltransferase assay; type: functional; conditions: 10 µM
# [5] = biological target: T2, Arginase-2, mitochondrial (Homo sapiens) (UniProt P78540); assay: in vitro enzyme assay to detect the production of urea directly proportional to the activity of Arginase II; type: functional; conditions: 33.3 µM; further: in the data most compounds retested in dose-response had high values
# T2 sequence (whole entry): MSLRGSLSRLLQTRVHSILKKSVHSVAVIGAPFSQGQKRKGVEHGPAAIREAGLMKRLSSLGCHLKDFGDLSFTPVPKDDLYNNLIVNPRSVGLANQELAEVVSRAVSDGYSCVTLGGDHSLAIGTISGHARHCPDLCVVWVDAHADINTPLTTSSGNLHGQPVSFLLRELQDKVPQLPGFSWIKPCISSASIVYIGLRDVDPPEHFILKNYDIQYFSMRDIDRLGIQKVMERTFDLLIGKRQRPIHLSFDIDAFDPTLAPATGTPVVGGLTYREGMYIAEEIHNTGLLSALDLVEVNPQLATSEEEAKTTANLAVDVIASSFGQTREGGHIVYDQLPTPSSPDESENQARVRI
# [6] = biological target: T3, Proteasome subunit beta (Trypanosoma cruzi) (UniProt O96673); assay: Trypanosoma cruzi proteasome chymotrypsin-like activity (TcProtChymo) assay.; further: in the data most compounds retested in dose-response had high values; type: functional; conditions: 9.37 µM
# T3 sequence (whole entry): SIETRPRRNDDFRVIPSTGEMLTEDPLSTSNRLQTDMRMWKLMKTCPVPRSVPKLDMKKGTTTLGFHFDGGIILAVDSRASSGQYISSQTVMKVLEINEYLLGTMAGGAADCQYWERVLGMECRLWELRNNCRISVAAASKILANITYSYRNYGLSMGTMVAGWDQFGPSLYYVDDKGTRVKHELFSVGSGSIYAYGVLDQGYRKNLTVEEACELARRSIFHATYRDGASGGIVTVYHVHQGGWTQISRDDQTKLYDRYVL
# Homo sapiens = species: Homo sapiens; assay: To identify inhibition of the IFN signalling (Jak-Stat) pathway via expression of an eGFP reporter gene under the control of an IFN-stimulated response element (ISRE) containing MxA promoter.; type: functional; conditions: 30 µM
# [7] = biological target: T4, Tyrosyl-tRNA synthetase, putative (Trypanosoma cruzi (strain CL Brener)) (UniProt Q4DSP6); assay: Trypanosoma cruzi tyrosyl tRNA synthetase (TcYRS) _High Tyrosine SOP; type: functional; conditions: 30 µM; further: in the data most compounds retested in dose-response had high values
# T4 sequence (whole entry): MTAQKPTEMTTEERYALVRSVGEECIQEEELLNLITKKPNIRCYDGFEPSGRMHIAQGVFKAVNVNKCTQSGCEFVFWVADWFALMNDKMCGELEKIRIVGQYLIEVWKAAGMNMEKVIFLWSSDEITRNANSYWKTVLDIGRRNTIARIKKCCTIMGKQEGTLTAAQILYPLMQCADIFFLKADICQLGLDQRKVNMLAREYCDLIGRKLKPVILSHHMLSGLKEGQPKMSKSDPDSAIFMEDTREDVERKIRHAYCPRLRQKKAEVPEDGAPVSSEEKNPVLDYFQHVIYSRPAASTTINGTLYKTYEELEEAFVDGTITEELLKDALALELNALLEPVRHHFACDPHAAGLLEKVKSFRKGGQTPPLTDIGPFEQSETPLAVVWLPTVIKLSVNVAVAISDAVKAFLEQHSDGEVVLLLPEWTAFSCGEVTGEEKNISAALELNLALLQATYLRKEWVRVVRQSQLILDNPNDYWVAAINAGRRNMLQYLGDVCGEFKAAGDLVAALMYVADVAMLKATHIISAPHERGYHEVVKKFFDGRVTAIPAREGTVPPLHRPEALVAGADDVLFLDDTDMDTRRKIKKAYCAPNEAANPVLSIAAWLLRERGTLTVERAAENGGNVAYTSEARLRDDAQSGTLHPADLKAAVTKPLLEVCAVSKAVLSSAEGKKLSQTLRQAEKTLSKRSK
# [8] = biological target: T4, Tyrosyl-tRNA synthetase, putative (Trypanosoma cruzi (strain CL Brener)); assay: Trypanosoma cruzi tyrosyl tRNA synthetase (TcYRS) SOP; type: functional; conditions: 30 µM
# [9] = biological target: Chromo domain-containing protein 1 (Saccharomyces cerevisiae (strain ATCC 204508 / S288c) (Baker's yeast)) (UniProt P32657); assay: ScCHD-1 Enzyme Inhibition Assay; type: functional; conditions: 30 µM; further: in the data most compounds retested in dose-response had high values
# Chromo domain-containing protein 1 (Saccharomyces cerevisiae (strain ATCC 204508 / S288c) (Baker's yeast)), sequence (P32657 whole entry, the tested form may be a part): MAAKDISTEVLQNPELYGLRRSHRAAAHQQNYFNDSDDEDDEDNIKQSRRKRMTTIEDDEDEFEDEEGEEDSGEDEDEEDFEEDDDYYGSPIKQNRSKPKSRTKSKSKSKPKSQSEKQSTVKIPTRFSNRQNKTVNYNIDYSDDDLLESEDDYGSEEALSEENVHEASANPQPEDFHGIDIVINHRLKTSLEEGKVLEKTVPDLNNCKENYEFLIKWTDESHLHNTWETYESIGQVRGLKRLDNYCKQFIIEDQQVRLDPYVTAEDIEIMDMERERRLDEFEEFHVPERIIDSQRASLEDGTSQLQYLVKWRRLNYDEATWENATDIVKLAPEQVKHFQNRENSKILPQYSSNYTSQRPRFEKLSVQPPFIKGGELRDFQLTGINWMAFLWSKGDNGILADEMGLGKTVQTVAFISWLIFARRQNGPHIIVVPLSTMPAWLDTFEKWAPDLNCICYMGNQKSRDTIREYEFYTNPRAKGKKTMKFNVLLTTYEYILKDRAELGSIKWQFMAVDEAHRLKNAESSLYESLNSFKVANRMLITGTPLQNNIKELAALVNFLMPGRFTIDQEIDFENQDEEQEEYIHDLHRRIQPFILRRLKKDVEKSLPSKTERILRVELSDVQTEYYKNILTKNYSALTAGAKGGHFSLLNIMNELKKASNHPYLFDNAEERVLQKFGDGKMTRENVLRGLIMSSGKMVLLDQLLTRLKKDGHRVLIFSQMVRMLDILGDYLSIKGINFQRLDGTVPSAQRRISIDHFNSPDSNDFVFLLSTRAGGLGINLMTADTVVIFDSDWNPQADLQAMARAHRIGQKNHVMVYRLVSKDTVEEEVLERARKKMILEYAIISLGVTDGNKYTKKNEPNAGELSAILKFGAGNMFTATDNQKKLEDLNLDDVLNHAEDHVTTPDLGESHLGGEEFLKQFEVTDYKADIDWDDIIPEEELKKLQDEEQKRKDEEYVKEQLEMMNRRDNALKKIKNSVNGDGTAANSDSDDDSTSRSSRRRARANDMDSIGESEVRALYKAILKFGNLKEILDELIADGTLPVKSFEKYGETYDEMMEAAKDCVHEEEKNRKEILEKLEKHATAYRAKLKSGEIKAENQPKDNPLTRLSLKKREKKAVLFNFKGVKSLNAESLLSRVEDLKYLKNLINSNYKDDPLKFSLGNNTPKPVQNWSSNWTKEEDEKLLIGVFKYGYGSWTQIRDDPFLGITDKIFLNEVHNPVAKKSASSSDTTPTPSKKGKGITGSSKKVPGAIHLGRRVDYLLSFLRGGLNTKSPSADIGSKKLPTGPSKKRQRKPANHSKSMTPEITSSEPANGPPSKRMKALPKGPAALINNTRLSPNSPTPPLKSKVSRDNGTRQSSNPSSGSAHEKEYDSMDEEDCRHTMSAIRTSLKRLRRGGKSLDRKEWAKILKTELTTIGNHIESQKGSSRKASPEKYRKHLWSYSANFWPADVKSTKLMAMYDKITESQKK
SMILES,Percent Effect [1],Percent Effect [2],Percent Effect [3],Percent Effect [4],Percent Effect (Trypanosoma cruzi),Percent Effect [5],Percent Effect [6],Percent Effect (Homo sapiens),Percent Effect [7],Percent Effect [8],Percent Effect [9]
CC(=O)N(Cc1noc(C)n1)C1CCN(Cc2ccncc2Cl)C1 (stereo unspecified),-3.16%,16.5%,-1.3%,0.699%,-1.95%,2.8%,12.5%,8.22%,3.12%,12.7%,-16%
CC(C)c1nccn1CCCNC(=O)c1ccc(N(C)C)nc1,-2.99%,8%,-4.43%,14%,3.21%,13.5%,6.97%,13.7%,1.64%,8.64%,-5.17%
CC(Cn1cccn1)NC(=O)Nc1ccc(F)cc1 (stereo unspecified),0.465%,6.94%,-0.867%,-4.43%,-5.15%,1.77%,22.1%,9.63%,1.05%,0%,-1.51%
COc1ccc(C2C3=C(COC3=O)Nc3[nH]nc(C)c32)cc1OC (stereo unspecified),2.08%,6.67%,9.48%,-1.62%,-6.68%,-10.7%,12.8%,8.17%,5.29%,10.3%,-11%
CNC(=O)c1nc2c(s1)CCN(C(=O)c1cccnc1)CC2,2.24%,0%,4.01%,3.91%,-3.67%,-50.4%,3.42%,3.61%,3.12%,5%,-2.25%
c1cnnc(N2CCCC2CNCc2cc[nH]n2)c1 (stereo unspecified),-2.52%,0%,4.85%,-5.55%,4.89%,3.45%,-1.34%,-3.22%,1.47%,7.32%,-6.65%
C=C(C)COCCNC(=O)C1CCCN1C(C)=O (stereo unspecified),-2.72%,18.2%,-0.215%,2.93%,7.3%,-1.78%,5.41%,6.11%,5.83%,21.9%,-8.29%
COCc1noc(C2(c3ccc(OC)cc3)CCOCC2)n1,-3.44%,5.41%,0.468%,6.74%,-0.386%,2.86%,14.1%,9.88%,3.7%,17.1%,-2.16%
Cc1cc(N(C)Cc2cc(C)on2)n2nc(C)c(C)c2n1,1.74%,4.17%,-0.739%,-6.39%,-6.71%,1.32%,11.4%,10.3%,2.1%,7.69%,-5.04%
CC(=O)Nc1nc(C(=O)NC(C)c2ccc(F)cc2)cs1 (stereo unspecified),-2.72%,15.6%,16.6%,-7.49%,6.76%,-9.05%,11.1%,-15.4%,8.57%,21.2%,-24.3%
O=C(Cc1ccc2c(c1)CCO2)N1CCCCC1Cn1cccn1 (stereo unspecified),-5.85%,10.5%,0.878%,4.66%,2.24%,-5.92%,7.19%,7.18%,5.32%,7.79%,-7.71%
